# Screening data as filed in PubChem BioAssay.
# Shown are actives, neighbours in structure and some others; about 2.8% of the full set was active somewhere.
# RGS4 inh – blocks human RGS4-accelerated GTP hydrolysis; AID 504845; Transcreener GDP fluorescence polarization, RGS4-accelerated GTP hydrolysis; actives 0.039% (n = 390,000); Potency, µM (doses to about 114 µM), for inactives: at the top dose activity change, negative = inhibition, usual class: inhibitors; active = well fitted inhibition curve with a large enough effect; inconclusive = small, poorly fitted or top-dose-only effect; inactive = no such curve, though single readings can be large or run the other way; note: potency is the fitted concentration of half-maximal effect; % is set by controls: 0 for no effect and ±100 for the full control effect; nearly all actives have a fitted effect of over 75% in size
#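 MLSMR compounds (23 nl, pin-transferred) preincubated 10 min at room temperature with a 500nM (2x) first reagent, then RGS4 at 900nM (2x) plus Transcreener GDP mix added; fluorescence polarization (620/688 nm) read before and after 90 min at 30 °C.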
# pAkt inh – inhibitors of Akt phosphorylation; Neuro2A IGF-stimulated pAkt S473 HTRF, 20 min; active compounds read low; activity change, % for hits at 50 µM; actives 0.32% (n = 360,000); AID 651550; in the data active = activity change below about -80%; inconclusive = mostly about -51% to -80%; note: % is set by controls: 0 for no effect and ±100 for the full control effect
#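 Neuro2A cells in DMEM with 0.5% FBS, overnight at 37 deg C, given compound at single 50 µM final, then IGF (6 nM final) for 20 min at 37 deg C. Lysed; phospho-Akt Ser473 by HTRF after 24 h, 665/615 ratio.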
# LDHA block – inhibitors of human lactate dehydrogenase A | P00338 | purified LDHA, NADH/diaphorase-resazurin fluorescence; active compounds read low | activity change, % (values are at about 110 or 230 µM) | actives 0.15% (n = 480,000); in the data active = activity change below about -30%; inconclusive = mostly about -25% to -30%;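 note: plate controls were DMSO wells for no effect and wells without enzyme for full effect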
#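 Enzyme activity of human lactate dehydrogenase 5 (2 nM; 0.06 mM NADH, 0.2 mM pyruvate, 5 min, RT) is measured via a resazurin/diaphorase fluorescence readout of residual NADH.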
# DRD3 agonist – agonists of human D3 dopamine receptor. P35462. D3R DiscoveRx beta-arrestin cells, luminescence, 90 min. max activation, %. actives 0.58% (n = 410,000); in the data active = max activation above about 30%; note: 0% is about no effect
#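 Agonist-mode cell screen: cells plated at 1500/well and incubated overnight at 37 °C, then exposed to library compounds for 90 min at 37 °C. Detection reagent was added for 30–60 min at room temperature, and luminescence was read.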
# PI4K2A block – PI4K2A (human) kinase inhibition. purified PI4K2A, ADP-Glo luminescence, 1 h; active compounds read low. actives 0.13% (n = 420,000). activity change, negative = inhibition, % at 76.9 µM; in the data active = activity change below about -50%; inconclusive = mostly about -30% to -49%;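 note: -100% = wells without enzyme as full effect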
# Target sequence (Q9BTU6 whole entry, looked up): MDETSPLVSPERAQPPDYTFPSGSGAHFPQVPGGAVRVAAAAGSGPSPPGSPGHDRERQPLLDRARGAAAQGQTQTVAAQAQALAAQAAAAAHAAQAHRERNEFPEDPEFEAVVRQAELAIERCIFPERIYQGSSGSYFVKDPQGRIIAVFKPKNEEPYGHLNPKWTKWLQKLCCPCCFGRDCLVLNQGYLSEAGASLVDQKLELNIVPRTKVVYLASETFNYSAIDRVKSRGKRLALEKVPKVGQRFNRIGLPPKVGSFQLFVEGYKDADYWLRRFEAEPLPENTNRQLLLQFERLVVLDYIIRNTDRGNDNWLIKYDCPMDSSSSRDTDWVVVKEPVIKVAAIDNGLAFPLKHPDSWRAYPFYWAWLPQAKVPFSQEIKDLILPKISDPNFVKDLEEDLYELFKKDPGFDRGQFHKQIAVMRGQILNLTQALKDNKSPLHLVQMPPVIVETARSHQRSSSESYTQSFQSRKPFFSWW
#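 Compounds are screened against recombinant PI4K2A using PI as substrate and ATP, the latter dispensed at 300 microM. Reactions run one hour at ambient temperature before ADP-Glo detection; full inhibition defined by wells lacking enzyme.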
# DRD3 antagonist – antagonists of human D3 dopamine receptor | P35462 | D3R cells, DiscoveRx beta-arrestin luminescence, antagonist mode; active compounds read low | max response, negative = inhibition, % | actives 2.5% (n = 360,000) | AID 652054; in the data active = max response below about -50%; inconclusive = no clear call, values can overlap the other calls; note: % is set by controls: 0 for no effect and ±100 for the full control effect
#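 Cells plated overnight at 1500 cells/well, then exposed to library compounds with dopamine controls for 90 minutes at 37 degrees C. DiscoveRx reagent added for 30–60 minutes at room temperature; luminescence read, quantitative HTS format.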
# * hit, by the source's call; i = inactive; ? = inconclusive; / = no result shown; ! = not confirmed by another sample.
SMILES,RGS4 inh,pAkt inh,LDHA block,DRD3 agonist,PI4K2A block,DRD3 antagonist
COc1ccc(C(=O)/C=C/Nc2ccc([N+](=O)[O-])cc2C)c(OC)c1,-13%,i,3,32*,5,16
CN(c1ccccc1)S(=O)(=O)c1ccc2c(c1)OCCO2,15%,i,-5,41*,-5,-11
Cc1ccc(C)c(CN2CCC(CNC(=O)Nc3ccc(C)c(C)c3)CC2)c1,0%,i,-15,-15,0,?
CCc1ccc(OCC(O)CN2CCN(c3ccccc3)CC2)cc1 (configuration not stated),-15%,i,-3,41*!,-7,-57*!
O=C(CSc1ccccn1)Nc1nonc1[N+](=O)[O-],-10%,/,16,-3,4,-70*
COc1ccccc1NC(=O)CSc1nnc(-c2ccc(C)cc2)o1,-5%,i,-3,-2,4,-22
CCOc1ccc(-c2nc3c(C#N)c[nH]n3c2NC2CCCCC2)cc1,2%,/,-5,-16,-1,/
Cc1ccc(S(=O)(=O)NCC2CCC(C(=O)NCc3ccc4c(c3)OCO4)CC2)cc1 (configuration not stated),-6%,i,-3,13,1,5
Cc1ccc(NC(=O)c2cnc(N3CCN(c4ccccn4)CC3)c3ccccc23)c(Br)c1,?,i,-3,44*,-1,89
CCN(CC)CCn1c(NC(=O)c2ccc(C(F)(F)F)cc2)nc2ccccc21,-19%,i,-2,-11,2,-54*
CCOc1ccc(Cn2c(=O)c3sccc3n(CC(=O)NCc3ccccc3Cl)c2=O)cc1,/,/,-18,/,/,/
CN(C)CCCn1c(N)c(S(=O)(=O)c2ccccc2)c2nc3ccccc3nc21,-6%,i,-5,-4,-2,?
COC(=O)Cc1c(C)c2ccc(OCC(=O)C(C)(C)C)c(C)c2oc1=O,/,/,0,/,/,/
Oc1ccc(F)c2cccnc12,?,i,31,-8,-29,-15
NC(=O)CN1C(=O)C2(CC(=O)Nc3c2cnn3Cc2ccccc2Cl)c2ccccc21 (configuration not stated),/,/,-3,/,/,/
Cc1ccc(Cl)c(OCCCN(C)Cc2ccccc2)c1,11%,i,-15,-22,6,?
O=C(NN=C(c1ccccc1)c1ccccc1)C(CCl)C1CCCCC1 (configuration not stated),1%,i,-3,3,-7,-51*
CC(=O)N(CCCc1ccc(C(C)(C)C)cc1)CCCN(C)C,17%,i,-20,-26,5,-28
N#C/C(=C/c1ccc(N2CCOCC2)o1)c1ccc(Cl)cc1,?,i,14,-17,-9,-105*
O=S(=O)(/C=C/c1ccccc1)n1cnc2ccccc21,0%,-118%*,-7,6,4,32
Cc1nn(CCC(=O)NCc2ccc(Cl)cc2)c(=O)c2nn(-c3ccccc3)c(C)c12,15%,/,-13,57*,-1,/
CCN(CCO)Cc1cn[nH]c1-c1ccc(C)c(C)c1,-12%,i,-15,3,-1,-66*
COc1ccc(OCC(=O)N(Cc2ccc(-c3ccc(F)cc3)o2)C2CCS(=O)(=O)C2)cc1 (configuration not stated),/,/,3,/,/,/
Cc1cc(S(=O)(=O)NCc2ccc(N3CCN(C)CC3)cc2)c(C)s1,-2%,i,-3,-11,0,-63*
COc1ccc(OC)c(NC(=O)c2nc(S(=O)(=O)Cc3ccccc3)ncc2Cl)c1,-37%,i,-8,-38,5,-104*
C=CCc1ccccc1OCC(O)CN1CCN(c2ccccc2OC)CC1 (configuration not stated),4%,i,2,-12,7,-139*
CC(=O)Nc1ccc(-c2ccnc3c2CC(C(=O)Nc2ccc(Cl)c(C(F)(F)F)c2)O3)cc1 (configuration not stated),/,i,-6,-9,5,-66*
